Test [1] concerns the target Tyrosine-protein phosphatase non-receptor type 13 (Homo sapiens) (UniProt Q12923). In words: NVS_ENZ_hPTPN13: NovaScreen (NVS) Enzymatic Assay for human Protein Tyrosine Phosphatase Non-receptor Type 13 (PTPN13) (AID 2283205). The procedure, abridged: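 Cell-free assay of recombinant human PTPN13 with a fluorescent substrate, product separated by electrophoretic mobility shift and read 0.5 h after dosing. Primary screen at 25 uM in duplicate, then concentration-response up to 50 uM. Loss of signal fitted against DMSO.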

Test [2] deals with Tyrosine-protein phosphatase non-receptor type 14 (Homo sapiens) (UniProt Q15678). In words: NVS_ENZ_hPTPN14: NovaScreen (NVS) Enzymatic Assay for human Protein Tyrosine Phosphatase Non-receptor Type 14 (PTPN14) (AID 2283206). The procedure, abridged:
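Cell-free recombinant human PTPN14 with fluorescent substrate, read 0.5 h after dosing by fluorescence and electrophoretic mobility shift separating substrate from product. Primary screen at 25 uM in duplicate; hits run to 50 uM maximum; loss of signal versus DMSO.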

Test [3] concerns the target human Protein Tyrosine Phosphatase Non-receptor Type 9 (PTPN9), PTPN9 (gene 5780) (UniProt P43378). Kind of test: NVS_ENZ_hPTPN9: NovaScreen (NVS) Enzymatic Assay for human Protein Tyrosine Phosphatase Non-receptor Type 9 (PTPN9) (AID 2283209). In outline: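 Sf9-expressed enzyme in a cell-free assay, fluorescence read 1.33 h after dosing with mobility-shift separation of substrate and product. Tested at 25 uM in duplicate, then up to 50 uM; signal loss versus DMSO.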

For test [4], the target named is human Protein Tyrosine Phosphatase Non-receptor Type 4 (PTPN4), PTPN4 (gene 5775) (UniProt P29074). In words: NVS_ENZ_hPTPN4: NovaScreen (NVS) Enzymatic Assay for human Protein Tyrosine Phosphatase Non-receptor Type 4 (PTPN4) (AID 2283208). The procedure, abridged: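 Cell-free assay of PTPN4 expressed in Sf9 cells, using a fluorescent substrate with product separated by mobility shift; read 1.33 h after dosing. Single-point screen at 25 uM, then concentration-response up to 50 uM. Loss of signal relative to DMSO.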

Test [5] deals with human Protein Tyrosine Phosphatase Non-receptor Type 6 (PTPN6), PTPN6 (gene 5777) (UniProt P29350). In words: NVS_ENZ_hPTPN6: NovaScreen (NVS) Enzymatic Assay for human Protein Tyrosine Phosphatase Non-receptor Type 6 (PTPN6) (AID 2283210). The procedure, abridged: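 Cell-free assay with recombinant PTPN6 expressed in SF9 cells, fluorescent substrate, product separated from substrate by electrophoretic mobility shift; read 1.33 hours after dosing. Primary screen in duplicate at 25 uM, actives retested in concentration series; DMSO baseline.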

For 5 compounds, AC50 and outcome results are on record in PubChem BioAssay (EPA / NIEHS).

Molecules are shown by their SMILES. Results filed as inconclusive are left out. Calls of active or inactive are those of the source. The calls were made as follows: active = hit-call score of the fitted dose curve at least 0.9, where 1 is the maximum; inconclusive = response in the unintended direction; inactive = score below 0.9.

human Protein Tyrosine Phosphatase Non-receptor Type 6 (PTPN6), PTPN6 (gene 5777), sequence (P29350 whole entry, looked up): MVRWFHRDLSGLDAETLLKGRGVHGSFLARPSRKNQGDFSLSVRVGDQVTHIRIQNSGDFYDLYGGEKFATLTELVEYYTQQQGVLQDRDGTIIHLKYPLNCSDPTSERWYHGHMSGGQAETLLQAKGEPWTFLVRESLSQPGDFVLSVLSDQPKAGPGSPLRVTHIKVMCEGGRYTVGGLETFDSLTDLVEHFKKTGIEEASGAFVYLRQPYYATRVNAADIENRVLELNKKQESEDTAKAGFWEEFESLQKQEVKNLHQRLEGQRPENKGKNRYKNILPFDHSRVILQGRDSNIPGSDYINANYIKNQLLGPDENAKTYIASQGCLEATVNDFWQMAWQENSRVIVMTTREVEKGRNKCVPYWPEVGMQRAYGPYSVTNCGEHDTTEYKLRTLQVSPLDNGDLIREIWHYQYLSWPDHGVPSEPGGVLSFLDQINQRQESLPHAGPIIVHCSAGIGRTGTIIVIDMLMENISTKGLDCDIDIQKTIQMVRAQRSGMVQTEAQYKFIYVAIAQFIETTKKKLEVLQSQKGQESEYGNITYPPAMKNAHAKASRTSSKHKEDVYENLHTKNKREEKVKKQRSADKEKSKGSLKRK
human Protein Tyrosine Phosphatase Non-receptor Type 9 (PTPN9), PTPN9 (gene 5780), sequence (P43378 whole entry, looked up): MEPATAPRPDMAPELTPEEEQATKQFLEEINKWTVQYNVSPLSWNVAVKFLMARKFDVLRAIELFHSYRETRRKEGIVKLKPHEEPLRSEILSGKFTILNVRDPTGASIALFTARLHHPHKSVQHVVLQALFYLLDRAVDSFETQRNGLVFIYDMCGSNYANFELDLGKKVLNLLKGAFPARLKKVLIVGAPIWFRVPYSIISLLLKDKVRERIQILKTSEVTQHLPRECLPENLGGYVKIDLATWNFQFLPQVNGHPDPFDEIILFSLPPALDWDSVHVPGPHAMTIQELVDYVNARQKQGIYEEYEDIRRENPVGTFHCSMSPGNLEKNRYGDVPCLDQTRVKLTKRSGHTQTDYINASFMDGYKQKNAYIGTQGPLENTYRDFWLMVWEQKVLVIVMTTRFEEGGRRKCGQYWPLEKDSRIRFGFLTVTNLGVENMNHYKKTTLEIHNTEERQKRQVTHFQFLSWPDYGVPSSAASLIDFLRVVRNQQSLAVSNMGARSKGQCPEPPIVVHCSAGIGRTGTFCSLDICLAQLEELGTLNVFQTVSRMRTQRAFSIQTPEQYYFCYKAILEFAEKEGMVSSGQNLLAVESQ
Tyrosine-protein phosphatase non-receptor type 13 (Homo sapiens), sequence (Q12923 whole entry, looked up): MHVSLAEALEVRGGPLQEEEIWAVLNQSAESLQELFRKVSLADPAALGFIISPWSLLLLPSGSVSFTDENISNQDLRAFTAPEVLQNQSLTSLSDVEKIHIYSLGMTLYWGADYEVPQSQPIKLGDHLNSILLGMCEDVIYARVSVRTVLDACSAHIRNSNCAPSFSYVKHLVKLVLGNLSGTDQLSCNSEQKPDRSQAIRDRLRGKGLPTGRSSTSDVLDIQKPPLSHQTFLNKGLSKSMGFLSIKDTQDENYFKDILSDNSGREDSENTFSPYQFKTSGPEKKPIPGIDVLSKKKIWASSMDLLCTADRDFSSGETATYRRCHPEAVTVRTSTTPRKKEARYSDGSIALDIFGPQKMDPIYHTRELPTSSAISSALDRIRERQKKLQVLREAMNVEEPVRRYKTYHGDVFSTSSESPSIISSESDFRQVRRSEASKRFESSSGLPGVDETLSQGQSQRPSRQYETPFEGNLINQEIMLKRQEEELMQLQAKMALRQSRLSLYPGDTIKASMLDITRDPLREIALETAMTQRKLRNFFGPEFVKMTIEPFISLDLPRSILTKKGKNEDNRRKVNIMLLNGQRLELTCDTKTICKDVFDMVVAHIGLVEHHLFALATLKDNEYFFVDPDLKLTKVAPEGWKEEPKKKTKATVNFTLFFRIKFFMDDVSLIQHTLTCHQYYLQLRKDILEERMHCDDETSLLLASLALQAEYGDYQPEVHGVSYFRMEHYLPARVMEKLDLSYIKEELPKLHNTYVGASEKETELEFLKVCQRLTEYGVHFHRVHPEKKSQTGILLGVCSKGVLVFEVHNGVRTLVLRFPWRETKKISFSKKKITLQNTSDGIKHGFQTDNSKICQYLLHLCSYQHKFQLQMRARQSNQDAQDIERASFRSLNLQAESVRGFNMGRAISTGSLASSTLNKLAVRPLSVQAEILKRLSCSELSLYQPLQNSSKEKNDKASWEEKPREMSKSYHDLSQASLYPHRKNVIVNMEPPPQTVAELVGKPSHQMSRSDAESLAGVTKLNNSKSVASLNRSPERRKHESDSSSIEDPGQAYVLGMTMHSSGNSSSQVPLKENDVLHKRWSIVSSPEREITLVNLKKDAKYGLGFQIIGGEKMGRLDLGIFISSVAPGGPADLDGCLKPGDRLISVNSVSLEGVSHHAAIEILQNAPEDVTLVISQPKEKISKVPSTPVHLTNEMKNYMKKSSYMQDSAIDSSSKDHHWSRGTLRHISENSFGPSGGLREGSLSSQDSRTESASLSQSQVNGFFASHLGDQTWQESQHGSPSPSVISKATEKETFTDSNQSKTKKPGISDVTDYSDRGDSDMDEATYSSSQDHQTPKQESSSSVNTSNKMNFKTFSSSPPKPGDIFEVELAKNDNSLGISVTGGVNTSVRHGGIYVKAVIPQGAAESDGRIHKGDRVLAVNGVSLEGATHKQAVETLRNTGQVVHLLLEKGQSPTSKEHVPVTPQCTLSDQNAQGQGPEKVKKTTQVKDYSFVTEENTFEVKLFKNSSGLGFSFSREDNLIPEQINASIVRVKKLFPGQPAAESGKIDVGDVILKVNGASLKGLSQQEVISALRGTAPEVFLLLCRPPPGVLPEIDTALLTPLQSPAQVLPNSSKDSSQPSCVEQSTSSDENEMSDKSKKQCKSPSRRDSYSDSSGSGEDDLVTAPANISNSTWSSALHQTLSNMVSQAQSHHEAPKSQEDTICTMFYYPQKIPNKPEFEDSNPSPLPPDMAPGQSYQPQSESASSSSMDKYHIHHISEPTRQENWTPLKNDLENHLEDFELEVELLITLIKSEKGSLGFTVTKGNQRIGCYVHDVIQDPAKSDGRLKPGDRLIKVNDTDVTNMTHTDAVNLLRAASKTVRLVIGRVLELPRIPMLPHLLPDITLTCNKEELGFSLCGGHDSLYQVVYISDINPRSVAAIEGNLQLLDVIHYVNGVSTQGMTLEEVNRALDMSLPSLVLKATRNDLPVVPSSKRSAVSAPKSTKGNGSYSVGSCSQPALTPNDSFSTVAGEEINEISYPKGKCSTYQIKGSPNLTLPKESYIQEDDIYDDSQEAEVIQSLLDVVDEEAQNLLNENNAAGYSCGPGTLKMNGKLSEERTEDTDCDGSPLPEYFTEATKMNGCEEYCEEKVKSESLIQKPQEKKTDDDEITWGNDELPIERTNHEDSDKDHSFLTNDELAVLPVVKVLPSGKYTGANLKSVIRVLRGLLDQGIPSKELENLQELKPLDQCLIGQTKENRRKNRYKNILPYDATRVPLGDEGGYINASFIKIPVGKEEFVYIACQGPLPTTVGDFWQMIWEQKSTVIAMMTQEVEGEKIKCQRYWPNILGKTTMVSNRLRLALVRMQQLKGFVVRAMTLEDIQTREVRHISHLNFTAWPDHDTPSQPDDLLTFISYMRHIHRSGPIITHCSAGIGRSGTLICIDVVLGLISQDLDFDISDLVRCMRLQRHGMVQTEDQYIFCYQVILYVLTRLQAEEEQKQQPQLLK
human Protein Tyrosine Phosphatase Non-receptor Type 4 (PTPN4), PTPN4 (gene 5775), sequence (P29074 whole entry, looked up): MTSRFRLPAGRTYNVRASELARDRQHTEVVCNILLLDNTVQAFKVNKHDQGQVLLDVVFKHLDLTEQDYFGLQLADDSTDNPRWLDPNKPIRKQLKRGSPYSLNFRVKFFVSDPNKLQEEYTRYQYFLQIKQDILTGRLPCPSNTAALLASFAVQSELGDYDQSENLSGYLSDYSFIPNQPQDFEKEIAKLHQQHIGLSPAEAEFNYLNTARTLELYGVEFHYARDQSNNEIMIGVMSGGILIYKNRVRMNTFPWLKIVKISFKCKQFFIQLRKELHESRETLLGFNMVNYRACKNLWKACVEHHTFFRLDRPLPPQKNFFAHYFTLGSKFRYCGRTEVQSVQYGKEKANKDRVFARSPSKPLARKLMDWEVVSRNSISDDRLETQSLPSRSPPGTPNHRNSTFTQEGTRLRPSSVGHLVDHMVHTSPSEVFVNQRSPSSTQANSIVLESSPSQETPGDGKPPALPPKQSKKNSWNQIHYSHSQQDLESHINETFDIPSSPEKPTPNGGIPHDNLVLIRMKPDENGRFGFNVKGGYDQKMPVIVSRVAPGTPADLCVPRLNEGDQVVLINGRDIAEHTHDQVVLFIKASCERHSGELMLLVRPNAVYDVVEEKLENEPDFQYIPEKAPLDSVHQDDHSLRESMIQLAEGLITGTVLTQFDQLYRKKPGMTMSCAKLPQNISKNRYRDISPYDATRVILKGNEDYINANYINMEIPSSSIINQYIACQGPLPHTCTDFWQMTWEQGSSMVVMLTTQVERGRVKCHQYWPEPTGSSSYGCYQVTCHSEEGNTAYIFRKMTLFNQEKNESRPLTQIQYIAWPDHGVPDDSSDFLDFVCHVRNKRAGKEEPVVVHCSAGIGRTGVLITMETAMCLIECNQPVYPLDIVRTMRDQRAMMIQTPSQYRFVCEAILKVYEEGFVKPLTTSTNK

Take `CC(C)O.CC(C)O.OCCN(CCO)CCO.OCCN(CCO)CCO.[Ti]`: the AC50 is 3.51 µM (active) in test [1] and 0.00229 µM (active) in test [2]. Turning to `CCCCCCCCCCCCc1cccc(S(=O)(=O)O)c1`, the half-maximal activity concentration (AC50) in test [1] is 22.7 µM (active); in test [3] it was 5.53 µM (active). With `N#Cc1cccnc1`, the result in test [4] and in test [3] was inactive. With `COc1ccccc1N`, the AC50 in test [5] is 22.6 µM (active).

For `Oc1cc(Cl)c(Cl)cc1Cl`, in test [5], the outcome was inactive.
